Screen size: about 3,300 compounds; about 280 (8.5%) were called active. This is one part of a sample in which actives are shown more often than they occur. A number with no mark means an inactive call.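 Rule for the calls: active = mean growth inhibition over the two runs of 50% or more; inactive = mean growth inhibition under 50%.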

94 compounds from PubChem BioAssay AID371 (SRMLSC, 2006) can be followed below.

The experiment is described as follows: A549 NSCLC cell proliferation inhibitors – ATP luminescence, human non-small cell lung line, primary screen (AID 371).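 Note: compound exposure lasted 72 h before the ATP read; 0% = untreated cell signal and 100% = no luminescence left.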 Particulars: at 10 µM, hits give high values.
As for `CC(C)C1Cc2c(C#N)c(N)n(C)c(=S)c2CO1` (centres undefined), the growth inhibition was 11.2%.

As to `CC1(C(=O)CSc2nc3ccccc3s2)CCC(=O)O1` (centres undefined), the growth inhibition was 3.38%.

`COC(=O)Nc1nc2ccc(C(=O)c3ccccc3)cc2[nH]1`: the growth inhibition was 55.8% (active).

`CCOC(=O)COc1nc(N(C)C)nc(N(C)C)n1`: the growth inhibition is -5.85%.

As to `COc1cccc(-c2nc(N3CC(C)CC(C)C3)c3ccccc3n2)c1O` (centres undefined), the growth inhibition was 30.1%.

For `Cn1c(=O)oc2cc(C(=O)c3ccccc3)ccc21`, the growth inhibition is 13.3%.

On to `O=C(NCCCn1ccnc1)C(Cc1ccccc1)N1C(=O)c2ccccc2C1=O` (centres undefined), for which the growth inhibition was 2.6%.

As to `COc1ccccc1NC(=O)C1=C(C)NC(SCC(=O)c2ccc(C)cc2)=C(C#N)C1c1ccco1` (centres undefined), the growth inhibition is 18.3%.

For `COCCNC(=O)c1c(N)n(/N=C/c2cccs2)c2nc3ccccc3nc12`, the growth inhibition is 6.53%.

With `c1csc(-c2nn3c(C4CCCCC4)nnc3s2)c1`, the growth inhibition is 7.39%.

In the case of `CC(=O)O[C@H]1C(=O)[C@]2(C)[C@H]([C@H](OC(=O)c3ccccc3)[C@]3(O)C[C@H](OC(=O)[C@H](O)[C@@H](NC(=O)c4ccccc4)c4ccccc4)C(C)=C1C3(C)C)[C@]1(OC(C)=O)CO[C@@H]1C[C@@H]2O`, the growth inhibition is 65.8% (active).

In the case of `Cn1c(NCCN2CCCCC2)cc(=O)n(C)c1=O`, the growth inhibition is -1.36%.

With `COc1ccccc1-c1cc(-c2cc(Cl)ccc2O)n[nH]1`, the growth inhibition was 15%.

`CN(CCNC(=O)c1ccc(/C=N/O)nc1)Cc1ccccc1`: the growth inhibition is -0.01%.

`Clc1ccc2nc(N3CCNCC3)nc(-c3ccccc3)c2c1`: the growth inhibition is 92.3% (active).

For `Cn1c(OCc2ccco2)nc2c1c(=O)n(Cc1ccc(Cl)c(Cl)c1)c(=O)n2C`, the growth inhibition is 59% (active).

In the case of `Cn1ccnc1SCCC#N`, the growth inhibition is -0.21%.

As to `CCCSc1nc(O)c(C2OC(=O)c3c2ccc(OC)c3OC)c(=O)n1C` (centres undefined), the growth inhibition was 3.43%.

Regarding `Cn1c(=O)n(Cc2ccccc2)c(=O)c2c1nc(NCC1CCCO1)n2Cc1ccccc1` (centres undefined), the growth inhibition is 45.3%.

As to `CC1(C)Cc2c(C#N)c(N3CCN(C(=O)c4ccco4)CC3)nc(Cc3ccccc3)c2CO1`, the growth inhibition was 72.3% (active).

`CC(C)NCC(O)COc1ccc(CC(N)=O)cc1` (centres undefined): the growth inhibition was -2.65%.

For the compound `COCCCNC(=O)C(C#N)c1nc2ccccc2nc1N1CCCC1` (centres undefined), the growth inhibition is 9.56%.

Regarding `CC(C)(C)c1nnc2sc(SCC(=O)c3ccccc3)nn2c1=O`, the growth inhibition was -7.24%.

Take `CCOC(=O)c1c(C)n(C)c2ccc(OC)c(NC(=O)CN3CCCCC3)c12`: the growth inhibition is 6.99%.

On to `Oc1ccc(Br)cc1CNn1cnnc1`, for which the growth inhibition was 3.94%.

As for `Cc1nnc2n(-c3ccccc3)c(=O)c3c4c(sc3n12)COC(C(C)C)C4` (centres undefined), the growth inhibition is 13.4%.

Take `CC1(C)CC(=O)C=C(N=CC2=C(O)CC(C)(C)CC2=O)C1`: the growth inhibition was 1.19%.

In the case of `COc1ccc(C(=O)N2CCCC(c3ccccc3)C2)cc1` (centres undefined), the growth inhibition is 19%.

Turning to `Cc1c(Cl)c(C(F)(F)F)nn1CC(=O)N1CCSCC1`, the growth inhibition is 8.88%.

Consider `CC(C)Cc1nc(N2CCN(C(=O)c3ccco3)CC2)c(C#N)c2c1CCC2`, for which the growth inhibition was 57.2% (active).

With `OCCN1CCN(CCCN2c3ccccc3Sc3ccc(C(F)(F)F)cc32)CC1`, the growth inhibition was 92.3% (active).

In the case of `COCc1cc(=O)[nH]c(Nc2nc3ccc(C)cc3o2)n1`, the growth inhibition is 70.6% (active).

Turning to `N#CC1=C(SCc2ccccc2)NC2=C(C(=O)CCC2)C1c1ccc2c(c1)OCO2` (centres undefined), the growth inhibition was 35.2%.

Regarding `COc1cccc(OC)c1C(=O)Nc1nc2ccc(S(C)(=O)=O)cc2s1`, the growth inhibition was 11.2%.

Take `Cc1ccc2[nH]c3c(c2c1)CCCC3C(N)=O` (centres undefined): the growth inhibition is 0.63%.

Regarding `COC(=O)c1cc(=O)n2c(-c3ccc(OC)cc3)csc2n1`, the growth inhibition is -0.07%.

As for `CCCC1C2C(=O)N(c3ccccc3OC)C(=O)C2ON1c1ccccc1` (centres undefined), the growth inhibition is 5.99%.

In the case of `COc1ccc(OC)c(C2C(C#N)=C(N)Oc3cc(C)[nH]c(=O)c32)c1` (centres undefined), the growth inhibition was 3.98%.

As to `CCCCCCn1c(C(C)O)nc2ccccc21` (centres undefined), the growth inhibition is 15.7%.

Consider `O=C(O)c1cc(O)c2c(c1)C(=O)c1cccc(O)c1C2=O`, for which the growth inhibition was 59.2% (active).

As to `Cc1cc(-c2ccccc2)nnc1NCCN1CCOCC1`, the growth inhibition is -7.35%.

In the case of `O=c1[nH]c2ccccc2n1CCCN1CCN(C(c2ccccc2)c2ccccc2)CC1`, the growth inhibition was 90.4% (active).

Turning to `COc1ccc(C2C(C#N)=C(SC)NC3=C2C(=O)CC(C)(C)C3)cc1` (centres undefined), the growth inhibition was 11.2%.

For the compound `CCNc1nc(Oc2ccccc2)nc(OC(C)C(=O)OCC)n1` (centres undefined), the growth inhibition is -2.75%.

`CCC1SC(N)=NC1=O` (centres undefined): the growth inhibition is 2.26%.

In the case of `O=C1OC(N2CCN(C/C=C/c3ccccc3)CC2)c2ccccc21` (centres undefined), the growth inhibition was 7.88%.

In the case of `O=C(CNC1C(=O)Nc2ccccc21)Sc1ccccc1` (centres undefined), the growth inhibition was -5.29%.

On to `Cn1c(=O)c2c(nc(NCc3ccc4c(c3)OCO4)n2Cc2ccccc2)n(C)c1=O`, for which the growth inhibition was 67.4% (active).

Turning to `CCCCCCCCCCCCCCCC(O)C(N)CO` (centres undefined), the growth inhibition was 94.3% (active).

Consider `CCOC(=O)CSC1=C(C#N)C(c2ccc3c(c2)OCO3)CC(=O)N1` (centres undefined), for which the growth inhibition was 49.8%.

With `OCCNC1=NCCN1`, the growth inhibition was -1.49%.

Take `O=C(O)c1cc2n(n1)C(C(F)(F)F)CC(c1ccccc1)N2` (centres undefined): the growth inhibition is -0.01%.

For `Cc1cc(SCCC(=O)O)nc2ccccc12`, the growth inhibition was -1.53%.

With `CCCCOc1ccccc1C(=O)NCCCC(=O)O`, the growth inhibition was -2.38%.

With `O=C(NC1(C(F)(F)F)C(=O)Nc2c1c(=O)[nH]c(=O)n2-c1ccccc1)c1cccnc1` (centres undefined), the growth inhibition was 1.94%.

On to `CCOC(=O)c1c(CN2CCCCC2)oc2ccc(OC)cc12`, for which the growth inhibition is 5.15%.

For `COc1cccc(NC(=O)CC2SC(=Nc3ccccc3)NC2=O)c1` (centres undefined), the growth inhibition was 19.4%.

As for `COC(=O)C1=C(C)NC(C)=C(C(=O)OC)C1c1ccccc1[N+](=O)[O-]`, the growth inhibition is 47.5%.

Take `O=c1cc(O)nc2n1CCCS2`: the growth inhibition is 2.49%.

Regarding `CCN1CCc2c(C#N)c(N3CCCCC3)nc(NCc3ccccc3)c2C1`, the growth inhibition was 88.8% (active).

Consider `Cc1ccc(S(=O)(=O)c2cc3c(=O)n4ccccc4nc3n(C)c2=N)cc1`, for which the growth inhibition is -2.02%.

Turning to `Cc1oc2cc(O)ccc2c(=O)c1-c1cnn(-c2ccccc2)c1`, the growth inhibition was 28.4%.

`COc1ccc(OC)c(C2C(C#N)=C(N)Oc3cc(C)n(Cc4ccccn4)c(=O)c32)c1` (centres undefined): the growth inhibition was -2.3%.

On to `CC[C@H](C)C(=O)O[C@H]1C[C@@H](C)C=C2C=C[C@H](C)[C@H](CC[C@@H]3C[C@@H](O)CC(=O)O3)[C@H]21`, for which the growth inhibition was 64.9% (active).

As for `Cc1cc(C)n(S(=O)(=O)Cc2ccccc2)n1`, the growth inhibition was 6%.

Consider `CCCSc1nnc2n(Cc3ccccc3)c(=O)c3c4c(sc3n12)CCC4`, for which the growth inhibition is 13.6%.

As for `Cc1ccc(C(=O)C2=C(O)C(=O)N(c3ncccn3)C2c2cccc(Cl)c2)o1` (centres undefined), the growth inhibition is -5.18%.

For `COC(=O)Nc1nc2ccc(Sc3ccccc3)cc2[nH]1`, the growth inhibition was 81.7% (active).

For `C=CCOn1c(=O)c(-c2ccc(OC)cc2)[n+]([O-])c2ccccc21`, the growth inhibition was 0.35%.

`CC(C(=O)N1CCCCC1)N1C(=O)c2ccccc2C1=O` (centres undefined): the growth inhibition was -14.3%.

For `COc1ccc(C(O)C(CN2CCOCC2)c2ccccc2)cc1` (centres undefined), the growth inhibition was 2.01%.

For the compound `Cn1c(=O)[nH]c(=O)c2c1nc(Br)n2CCSc1ncccn1`, the growth inhibition was 4.37%.

With `Cc1ccc(-c2nn3c(-c4cccc(Cl)c4)nnc3s2)cc1`, the growth inhibition is 45%.

For the compound `N#CCc1nc2c3c4c(sc3ncn2n1)CCCC4`, the growth inhibition was 9.82%.

On to `COc1ccc2[nH]cc(C(=O)CN(C)CCc3ccc(OC)c(OC)c3)c2c1`, for which the growth inhibition was 15.3%.

Take `CCSc1nnc(NC(NC(=O)c2ccco2)(C(F)(F)F)C(F)(F)F)s1`: the growth inhibition was -2.3%.

On to `COc1cccc(/C=C2/CN(C)CC3=C2OC(N)=C(C#N)C3c2cccc(OC)c2)c1` (centres undefined), for which the growth inhibition was 67.5% (active).

Take `CC(C)C1C(C#N)=C(N)Oc2n[nH]c(C(C)(C)C)c21` (centres undefined): the growth inhibition is -3.11%.

In the case of `COc1cc2nc(N3CCN(C(=O)C4COc5ccccc5O4)CC3)nc(N)c2cc1OC` (centres undefined), the growth inhibition is 91% (active).

Regarding `Cn1nccc1C(=O)Nc1ccccc1C(=O)O`, the growth inhibition is 2.72%.

For `Cn1c(N2CCOCC2)nc2c1c(=O)n(Cc1ccc(Cl)cc1)c(=O)n2C`, the growth inhibition was 17.2%.

As for `Nc1nonc1-c1noc(-c2ccccc2)n1`, the growth inhibition is 8.32%.

For `CCOC(=O)CSC1=C(C#N)C(=O)NC2(CCCCC2)S1`, the growth inhibition was -4.21%.

With `Cc1ccc2[nH]c3c(NCCN4CCOCC4)ncnc3c2c1`, the growth inhibition was 18%.

Turning to `O=C(Cc1ccc(Cl)cc1)Nc1cccc(-c2nnc(-c3ccco3)o2)c1`, the growth inhibition is 20.9%.

Regarding `CCOCCSc1nc2c(c(=O)[nH]c(=O)n2C)n1CCCc1ccccc1`, the growth inhibition is 20.2%.

As for `Nc1c(C(=O)NCc2ccco2)sc2nc(N3CCOCC3)c3c(c12)CCCC3`, the growth inhibition was 18.2%.

In the case of `Cc1cc(=O)n2[nH]cnc2n1`, the growth inhibition was 4.42%.

For `CCCc1cc(-c2nc(N)ncc2-c2ccc3c(c2)OCCCO3)c(O)cc1OC`, the growth inhibition was 78.2% (active).

On to `O=C(Nc1ccccc1C(=O)NCCCn1ccnc1)c1ccccc1`, for which the growth inhibition was -0.68%.

Consider `Cn1c(=O)n(CCC(=O)O)c2ccccc21`, for which the growth inhibition was 1.48%.

`Cc1ccc(-n2c(N)c(C(N)=O)sc2=S)cc1`: the growth inhibition was 6.9%.

In the case of `N#Cc1ccc(-c2cccnc2)nc1SCC(=O)Nc1sc2c(c1C#N)CCC2`, the growth inhibition was 14.6%.

For the compound `CCCn1c(SCC#N)nc2c(c1=O)C1(CCCC1)Cc1ccccc1-2`, the growth inhibition was 21.2%.
